# D3 antag = antagonists of human D3 dopamine receptor; P35462; D3R cells, DiscoveRx beta-arrestin luminescence, antagonist mode; stronger effect = lower value; max response, negative = inhibition, %; actives 2.5% (n = 360,000); AID 652054; in the data active means max response below about -50%; inconclusive means no clear call, values can overlap the other calls; further: on the % scale 0 is the no-effect control and ±100 the full control effect
#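 Cells expressing the human receptor were seeded at 1500 cells/well, incubated overnight at 37 degrees C in 5% CO2, then exposed to library compounds with dopamine controls for 90 minutes at 37 degrees C before luminescent detection.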
# DRD3 agonist = D3 dopamine receptor (human) agonism; AID 652048; P35462; actives 0.58% (n = 410,000); D3R DiscoveRx beta-arrestin cells, luminescence, 90 min; max activation, %; in the data active means max activation above about 30%; further: 0% is about no effect
#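 Agonist-mode cell screen: cells plated at 1500/well and incubated overnight at 37 °C, then exposed to library compounds for 90 min at 37 °C. Detection reagent was added for 30–60 min at room temperature, and luminescence was read.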
# HEK293 tox = cytotoxicity in counter-screen for GLP-1R inverse agonists; HEK293 cAMP-luciferase reporter cells, luminescence, 24 h; Potency, µM (series often up to 38.3 µM), without a hit: at the top dose activity change, negative = inhibition, hits mostly inhibitors; actives 0.13% (n = 410,000); AID 624418;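 further: loss of luciferase light is scored as toxicity; potency means the concentration at half of the fitted maximal effect; on the % scale 0 is the no-effect control and ±100 the full control effect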
#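 Cells in DMEM/10% Nu serum/1% pen-strep, 1536-well format. Pre-incubated 12 h, dosed with 23 nL compound, incubated a further 24 h. Luciferase detection, 12 min at room temp, luminescence.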
# GLP1R ag = GLP-1 receptor (human) agonism | actives 0.007% (n = 380,000) | Potency, µM (top dose mostly 45.6 µM), for inactives: top-dose activation, actives largely listed as activators | AID 624172 | P43220 | HEK293 GLP-1R CRE-luciferase, luminescence, 4-6 h; cells express a hypersensitive GLP-1R form; further: potency means the concentration at half of the fitted maximal effect; % of control where 0% means no effect
# Target sequence (P43220 whole entry, looked up): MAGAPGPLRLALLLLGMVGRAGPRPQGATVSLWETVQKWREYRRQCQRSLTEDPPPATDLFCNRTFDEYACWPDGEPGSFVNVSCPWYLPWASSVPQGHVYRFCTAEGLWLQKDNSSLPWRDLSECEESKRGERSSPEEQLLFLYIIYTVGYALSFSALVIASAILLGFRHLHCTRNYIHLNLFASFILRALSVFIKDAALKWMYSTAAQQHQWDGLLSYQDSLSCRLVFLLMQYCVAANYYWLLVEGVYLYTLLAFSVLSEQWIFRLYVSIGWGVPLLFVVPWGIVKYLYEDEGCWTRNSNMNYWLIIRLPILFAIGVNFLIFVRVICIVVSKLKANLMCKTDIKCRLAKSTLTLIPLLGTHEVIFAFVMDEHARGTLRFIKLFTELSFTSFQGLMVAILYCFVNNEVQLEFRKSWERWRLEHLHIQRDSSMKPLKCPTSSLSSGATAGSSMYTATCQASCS
# ClpP mod = qHTS Assay for Activators of ClpP | Potency, µM (top dose mostly 57.5 µM), without a hit: top-dose activity change, negative = active | AID 651965, 2013 | ATP-dependent Clp protease proteolytic subunit (Bacillus subtilis (strain 168)), P80244 | actives 1.9% (n = 340,000) | purified B. subtilis ClpP, FRET peptide cleavage, 20 min; active means well fitted falling curve with a large enough effect; inconclusive means small, poorly fitted or top-dose-only effect; inactive means no such curve, though single readings can be large or run the other way; further: potency means the concentration at half of the fitted maximal effect; the source files actives as falling curves though it sought activators and does not explain the sign; nearly all actives have a fitted effect of over 65% in size
#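 Purified B. subtilis ClpP, 10 microg/mL final in Tris/HCl pH8 with KCl, BSA, glycerol and Tween-20, cleaved an Abz/nitrotyrosine-quenched decapeptide. Fluorescence (ex 320, em 430) was read at 0 and 20 min at room temperature. Delta was normalized to 5.8 microM ADEP and DMSO/no-enzyme controls.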
# GLP-1R inv ag = acts as inverse agonist at human GLP-1 receptor; actives 1.6% (n = 410,000); HEK293 GLP-1R CRE-luciferase, luminescence, 24 h; GLP-1R form is constitutively active; Potency, µM (titrated, usually from 38.3 µM), without a hit: top-dose activity change, negative = inhibition, hits mostly inhibitors; AID 624417; further: potency means the concentration at half of the fitted maximal effect; on the % scale 0 is the no-effect control and ±100 the full control effect; nearly all actives have a fitted effect of over 55% in size
#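 Constitutively active GLP-1R drives a cAMP-responsive luciferase in stably transfected HEK293 cells; test compounds are added after overnight (12 h) attachment and left 24 hr, and signal loss in luminescence marks inhibition.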
# An asterisk follows results filed as active; ? = inconclusive; . = no result shown; [ ] = remark or other dose. Only some compounds are listed: those with a hit (about 5.7% of all), similar ones and a draw of the others. Unless noted, the call rests on the fitted dose curve; in most records, active means well fitted curve in the direction sought with a large enough effect; inconclusive means small, poorly fitted or top-dose-only effect, or another doubt; inactive means no such curve, though single readings can be large; an effect the other way counts as inactive or inconclusive.
SMILES,D3 antag,DRD3 agonist,HEK293 tox,GLP1R ag,ClpP mod,GLP-1R inv ag
CC(C)NC(=O)CSc1nnc(C2CC2)n1-c1ccccc1,-51*,4,-10%,-12%,1%,8%
COc1ccccc1N1CCN(CCCCNC(=O)c2ccc(-c3ccc(C(C)=O)cc3)cc2)CC1,.,-7,.,-4%,.,.
N#Cc1nc(-c2ccc(Cl)cc2)oc1NCCc1ccccn1,-1,-2,-2%,0%,32µM*,37%
Nc1sc(Cc2ccccc2)cc1C(=O)NC1CCCCC1,-17,2,1%,.,-18%,-15%
CCOc1cc(OCC)cc(C(=O)N2CCC[C@H]2C(=O)N2CCC[C@H]2C(=O)NCc2ccccn2)c1,7,-6,7%,27%,-1%,21%
O=C(Oc1oc(-c2ccco2)nc1C=Nc1ccccc1)c1ccco1,-50*,-8,-19%,-1%,-1%,2%
COc1ccc(CNC(=O)CN2C(=O)c3ccc([N+](=O)[O-])cc3C2=O)cc1,-3,31*,-9%,2%,0%,-7%
O=C(CSc1nc(O)c(-c2ccccc2)c(=O)[nH]1)N1CCOCC1,4,3,7%[0.307 µM],-6%,0%,2%[0.307 µM]
Cc1ccc(N(CC(=O)NCCSc2ccccc2)S(=O)(=O)c2ccc(F)cc2)cc1,.,-18,2%,.,5%,-5%
Cc1ccc(S(=O)(=O)c2nnn3c2nc(Nc2cccc(C)c2)c2ccccc23)cc1,9,-1,3%,-12%,-15%,-2%
[2H]c1c([2H])c([2H])c(C(=O)c2sc(N3CCCCCC3)nc2-c2ccccc2)c([2H])c1[2H],9,0,13%,1%,-4%,?
O=S(=O)(c1ccc(Br)cc1)c1nc(-c2cccs2)oc1SCc1ccccc1F,.,-2,-11%,.,-11%,?
O=c1oc2cc(Br)ccc2n1CSC1=NCCS1,-53*,-9,-27%,0%,-1%,-18%
CCn1c(SCC(=O)Nc2ccccc2)nc2c(c1=O)SCC2,7,4,0%,7%,-5%,10%
C[C@@H]1CN([C@H](C)CO)S(=O)(=O)c2ccc(Br)cc2O[C@H]1CN(C)C(=O)C1CC1,12,-5,-6%,1%,0%,3%
C(=C\c1ccccc1)/CN1CCN(Cc2ccc3c(c2)OCO3)CC1,-61*,-12,3%,1%,-2%,?
c1ccc(COc2ccc(-c3csnn3)cc2)cc1,-61*,-1,2%,-7%,0%,23%
CCc1nnc(NC(=O)c2ccc(S(=O)(=O)N(CCOC)CCOC)cc2)o1,?,-6,-18%,-6%,2%,-5%
Cc1c(C(=O)OCC(=O)N2C(C)CCCC2C)oc2ccccc12 (stereo not given),-11,4,-5%,11%,-22%,?
CC1CCN(c2nc(-c3ccncc3)nc3ccccc23)CC1,0,2,9%,3%,-8%,6.3µM*
CNCCCCOc1ccc(C(C)(C)C)cc1Cl,-50*,-17,-21%,7%,.,?
COc1cccc(C(=O)Nc2ccc(NC(=O)C(C)(C)C)cn2)c1,8,1,-7%,-11%,0%,13µM*
Cc1ccccc1-c1cc(C(=O)Nc2sc(C(=O)OC(C)C)c(C)c2C#N)c2ccccc2n1,-68*,9,?,-8%,1%,-9%
Nc1c2c(nc3ccn(Cc4ccccc4)c(=O)c13)CCC2,6,0,-30%,10%,32µM*,17%
CCOC(=O)c1sc(=S)n(-c2ccccc2)c1SC,5,3,5%,2%,-3%,-23%
COc1ccc(S(=O)(=O)N2CCCCC2)cc1NC(=O)c1ccco1,1,1,1%,-2%,16µM*,17%

# Screening data (PubChem)
